The campaign covered roughly 360,000 compounds. About 17,000 (4.7%) were called active. Not shown: some 5% with an inconclusive outcome. The entries come from a sample that favours actives as a whole. Values without a mark were called inactive. No stated cut-off is given here; in the data, active means activity change below about -50%; inconclusive means mostly about -30% to -49%; inactive means weaker than that.
assay: qHTS for Inhibitors of Inflammasome Signaling: IL-1-beta AlphaLISA Primary Screen; settings: THP-1 LPS/ATP IL-1B secretion, 16 h; at 57.5 µM, hits give low values
Outline: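 THP-1 cells pretreated 1 hr with compounds (up to 57.5 uM final), then stimulated with LPS (250 ng/mL final) plus ATP (1.25 mM final); secreted IL-1B measured by AlphaLISA after 16 hr, decreased signal indicating inhibition.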
On the % scale 0 is the no-effect control and ±100 the full control effect.

SMILES	activity change
COc1ccc(NC(=O)N2CCC(Cc3ccccc3)CC2)cc1	-50.3% (active)
COc1ccc(-c2cc(C(=O)N(C)Cc3ccc(OC)c(OC)c3OC)c3ccccc3n2)cc1OC	-13.9%
COc1ccc(CCNC(=O)CN2C(=O)COc3ccc(S(=O)(=O)N4CCCC4)cc32)cc1OC	-11.4%
COc1cc([C@H](Cc2ccccc2)NC(C)=O)oc(=O)c1	22.9%
c1ccc(-c2cc(N3CCCCC3)c3ccccc3n2)cc1	-26.2%
CCC(CO)Oc1cc(NC(=O)c2cccc3ccccc23)c2ncn(C(C)C)c2c1 (stereo unspecified)	-67.6% (active)
CC(C)(C)C(=O)NNC(=O)c1ccc(Oc2cc(Cl)cc(Cl)c2)o1	6.58%
Cc1nc2ccc(N)nc2nc1C	10.3%
CCOC(=O)c1ccccc1NC(=O)COC(=O)CCC(=O)N1CCOCC1	-2.88%
Cc1ccc(C(=O)/C=C/c2c(C)nn(-c3ccccc3)c2Cl)cc1	-95% (active)
O=C(C1CC1)N1N=C2CCCCC2C1(O)C(F)(F)F (stereo unspecified)	-13%
CCOC(=O)N1CCN(CCC(=O)Nc2ccccc2)CC1	-4.73%
Cc1ccc(-c2c(C)n([O-])c3c([n+]2=O)CCC3)cc1	12.3%
Fc1cccc(Cc2c(-c3cccc(Cl)c3)nc3ccc(Br)cn23)c1	88.1%
CSc1nnc(NC(=O)c2nc(S(=O)(=O)Cc3ccc(C)cc3)ncc2Cl)s1	-105% (active)
COc1ccc(CCn2c(=N)c(C(=O)NCC3CCCO3)cc3c(=O)n4cccc(C)c4nc32)cc1OC (stereo unspecified)	-11.6%
COC(=O)[C@@]12C[C@@H](CC(=O)N3CCCCC3)C(=O)N(Cc3ccc4c(c3)OCO4)C1=CCC(C)(C)C2	-13.6%
CSCC[C@H](NC(=O)NCCc1ccc(F)cc1)C(=O)O	3.5%
CCc1nc2c(OCc3ccc(Cl)cc3Cl)cccn2c1N(C)C(=O)C(C)C	-84.1% (active)
Cc1nn(-c2ccccc2)c(-n2cccc2)c1C(=O)O	20.3%
CC1(C(=O)NS(=O)(=O)c2ccc3ccccc3c2)CCN1C(=O)C1(c2ccc(Cl)cc2)CCC1 (stereo unspecified)	53.2%
C(=N\Nc1ccc2ccccc2n1)/c1ccc2c(c1)OCO2	-9.79%
COc1ccc(N(C)S(=O)(=O)c2ccc3c(c2)CC(C)N3C(=O)C2CC2)c(OC)c1 (stereo unspecified)	-63.4% (active)
O=C(CSc1nc2cccc(F)c2c(=O)n1-c1ccccc1)Nc1ccc2c(c1)CCC2	0%
CC1=C(C(=O)N2CCOCC2)CC(CC(=O)NCc2ccco2)C(=O)N1Cc1ccc(F)cc1 (stereo unspecified)	17.5%
O=C(/C=C/NNC(=O)c1cccc(Br)c1)c1ccccc1	-15.9%

Reference: PubChem BioAssay AID743279 (National Center for Advancing Translational Sciences (NCATS), 2014)
